Structures are written as SMILES.

In the supplement of paper PMC13380429 one finds morphology score and SARS-CoV-2 infection rate data, which are given here for twelve molecules.

Assay [1] deals with Vero E6 infected with SARS-CoV-2. Description: morphology score (similarity to uninfected cells); higher = more like uninfected cells. To be noted: 24 h.
Assay [2] has the same test system. Description: SARS-CoV-2 infection rate relative to infected DMSO; higher = more infection, active = 60 or less. To be noted: 24 h.

`NCC1CC(=O)N(Cc2ccccc2)C1` (centres undefined) [nebracetam] (10 µM): the morphology score in assay [1] worked out at 0.0779. Further, the SARS-CoV-2 infection rate in assay [2] is 102% (inactive).

Turning to `C[C@@H]1C[C@@H]([C@H](O)CC2CC(=O)NC(=O)C2)C(=O)[C@@H](C)C1` [cycloheximide] (10 µM), the morphology score in assay [1] came to 0.392. The SARS-CoV-2 infection rate in assay [2] is 69% (inactive).

Molecule `O[C@@H](CN1CCNCC1)Cn1c2ccc(Br)cc2c2cc(Br)ccc21` [BAX-channel-blocker] (0.833333 µM) displayed a morphology score in assay [1] of 0.121. Further, the SARS-CoV-2 infection rate in assay [2] is 104% (inactive).

Consider `N=C(N)NC(=N)NCCc1ccccc1` [phenformin] (10 µM), for which the morphology score in assay [1] worked out at 0.0321. In addition, the SARS-CoV-2 infection rate in assay [2] is 110% (inactive).

Consider `Cc1cccc(C)c1NC(=O)CN1CCN(CCCC(c2ccc(F)cc2)c2ccc(F)cc2)CC1` [lidoflazine] (10 µM), for which the morphology score in assay [1] is 0.34. Also, in assay [2], the SARS-CoV-2 infection rate was 76.5% (inactive).

On to `CC[C@H](C)C(=O)O[C@H]1C[C@H](O)C=C2C=C[C@H](C)[C@H](CC[C@@H](O)C[C@@H](O)CC(=O)O)[C@H]21` (10 µM), for which the morphology score in assay [1] was 0.0616. The SARS-CoV-2 infection rate in assay [2] was 106% (inactive).

As for `COc1ccnc2[nH]cc(C(=O)C(=O)N3CCN(C(=O)c4ccccc4)C[C@H]3C)c12` (10 µM), the morphology score in assay [1] was -0.0708. Further, the SARS-CoV-2 infection rate in assay [2] is 99% (inactive).

`CC(=O)NCCCS(=O)(=O)O` [acamprosate] (10 µM): the morphology score in assay [1] came to 0.0831. Further, the SARS-CoV-2 infection rate in assay [2] was 102% (inactive).

As for `CCC(=O)O[C@H]1CC[C@H]2[C@@H]3CCC4=CC(=O)CC[C@]4(C)[C@H]3CC[C@]12C` (10 µM), the morphology score in assay [1] is -0.129. In assay [2], the SARS-CoV-2 infection rate was 110% (inactive).

`CCc1cnn2c(NCc3ccc[n+]([O-])c3)cc(N3CCCC[C@H]3CCO)nc12` [dinaciclib] (0.833333 µM) displayed a morphology score in assay [1] of -0.154. Also, the SARS-CoV-2 infection rate in assay [2] was 116% (inactive).

In turn, `CCCCc1ncc(/C=C(\Cc2cccs2)C(=O)O)n1Cc1ccc(C(=O)O)cc1` [eprosartan] (10 µM) yielded a morphology score in assay [1] of 0.0906. In addition, the SARS-CoV-2 infection rate in assay [2] was 106% (inactive).

In turn, `C=CC(=O)Nc1ccc2ncnc(Nc3cccc(Br)c3)c2c1` (0.833333 µM) came in with a morphology score in assay [1] of 0.0618. Moreover, the SARS-CoV-2 infection rate in assay [2] is 90% (inactive).
